SMILES strings stand for the structures. Where “and” joins values, the source holds several entries; their conditions need not be identical. Equal entries are not always repeated. Records with an inconclusive call do not appear. Calls of active or inactive are those of the source. Unless noted, calls follow the shape of the full dose curve.

A short description of assay [1]: Inducers of the Endoplasmic Reticulum Stress Response (ERSR) in human glioma: Validation (AID 504836; active = well fitted curve in the direction sought with a large enough effect; an effect the other way counts as inactive or inconclusive; also: 0% is about no effect). In a few lines:
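Stably transfected U87-MG glioma cells carrying a GRP78-based luciferase sensor; 16 h compound incubation. Luminescence end-point read 10 min after Bright-Glo addition at room temperature.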

Assay [2] in a line: qHTS for Inhibitors of the Functional Ribonucleoprotein Complex (vRNP) of Lassa (LASV) Arenavirus: LASV Primary Screen - GLuc reporter signal (AID 1347082; calls by dose curve; tested in HEK293 reporter line; also: nearly all actives have a fitted effect of over 60% in size; also: potency is read from the fitted curve at half-maximal effect; as to activity change, negative = inhibition: % is scaled to controls: 0 for no effect and ±100 for the full control effect). (Quantitative high-throughput screening tests each substance at several concentrations.)
Assay [3] can be described thus: qHTS for Inhibitors of the Functional Ribonucleoprotein Complex (vRNP) of Lymphocytic Choriomeningitis Arenaviruses (LCMV): Viability assay - alamar blue signal for LCMV Primary Screen (AID 1347085; calls by dose curve; tested in HEK293 reporter line; also: nearly all actives have a fitted effect of over 80% in size; also: potency is read from the fitted curve at half-maximal effect).
The target in assay [4] is Nucleoprotein (Lymphocytic choriomeningitis virus (strain Armstrong)) (UniProt P09992). As to the kind of experiment: qHTS for Inhibitors of the Functional Ribonucleoprotein Complex (vRNP) of Lymphocytic Choriomeningitis Arenaviruses (LCMV): LCMV Primary Screen - GLuc reporter signal (AID 1347086). Also: nearly all actives have a fitted effect of over 70% in size. Also: potency is read from the fitted curve at half-maximal effect. As to activity change, negative = inhibition: % is scaled to controls: 0 for no effect and ±100 for the full control effect.
Sequence of Nucleoprotein (Lymphocytic choriomeningitis virus (strain Armstrong)) (P09992 whole entry, looked up): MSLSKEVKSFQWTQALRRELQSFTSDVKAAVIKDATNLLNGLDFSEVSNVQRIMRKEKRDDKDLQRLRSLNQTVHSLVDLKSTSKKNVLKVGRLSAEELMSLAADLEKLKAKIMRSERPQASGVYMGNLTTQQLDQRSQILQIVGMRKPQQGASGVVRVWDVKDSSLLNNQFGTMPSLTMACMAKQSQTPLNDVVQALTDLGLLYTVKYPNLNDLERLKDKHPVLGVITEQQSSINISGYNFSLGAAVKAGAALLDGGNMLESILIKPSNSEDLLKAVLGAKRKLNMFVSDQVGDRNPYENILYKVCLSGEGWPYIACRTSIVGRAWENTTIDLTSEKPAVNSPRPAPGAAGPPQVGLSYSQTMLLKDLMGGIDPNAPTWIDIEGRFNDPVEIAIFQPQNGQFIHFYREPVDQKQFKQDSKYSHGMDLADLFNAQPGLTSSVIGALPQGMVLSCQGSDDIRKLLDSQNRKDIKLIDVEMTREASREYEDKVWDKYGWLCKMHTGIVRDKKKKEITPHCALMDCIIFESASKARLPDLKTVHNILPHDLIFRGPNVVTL
Assay [5] can be described thus: Cytotoxicity counterscreen for inhibitors of SARS-CoV-2 cell entry (AID 1645845). Also: nearly all actives have a fitted effect of over 50% in size. In outline:
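HEK293-ACE2 cells (Expi293F stably expressing human ACE2) seeded overnight, then compound for 1 h plus 48 h at 37C. Viability as ATP content by luminescence; normalized to wells with cells and media-only wells.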
A general note: The purpose of a counterscreen is to sort out artefacts and off-target activity.

Assay [6] is described as follows: Primary qHTS to identify inhibitors of SARS-CoV-2 cell entry (AID 1645846). Also: nearly all actives have a fitted effect of over 45% in size. Also: potency is read from the fitted curve at half-maximal effect. Particulars: activity change, negative = inhibition: at 57.1 µM (top of the series) unless noted. In a few lines:
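Using luciferase-reporting pseudoviruses carrying Wuhan-Hu-1 spike, the screen tracks entry into stably ACE2-expressing cells over 48 hr. Activity is expressed relative to spike particles versus particles lacking any fusion protein.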

Assay [7] has as its target Alpha-galactosidase (Coffea arabica) (UniProt Q42656). Put plainly: Counterscreen for Glucocerebrosidase Inhibitors: qHTS Assay for Coffee Bean alpha-Galactosidase at pH 4.5 (AID 957; active = well fitted curve in the direction sought with a large enough effect; an effect the other way counts as inactive or inconclusive;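 also: plate controls were enzyme alone for no effect and no enzyme for full effect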). In outline:
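Coffee bean alpha-galactosidase 2 nM, substrate 4-MU-alpha-Gal 80 uM, pH 4.5 citrate/Tween-20, 20 min RT. Cpd titration 0.7 nM–77 uM. Stop pH 10, fluorescence 365/440 nm; Hill-equation AC50.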

The target is the same in assay [8]. As to the kind of experiment: Counterscreen for Glucocerebrosidase Inhibitors: qHTS Assay for Coffee Bean alpha-Galactosidase at pH 5.9 (AID 998; active = well fitted curve in the direction sought with a large enough effect; an effect the other way counts as inactive or inconclusive;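 also: plate controls were uninhibited enzyme for no effect and no-enzyme basal signal for full effect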). In a few lines:
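Green coffee bean enzyme (2 nM) with 4-methylumbelliferyl alpha-D-galactopyranoside (80 uM) in 50 mM citric acid, 0.005% Tween-20, pH 5.9, 20 min at room temperature; compounds 0.7 nM–77 uM. Stopped at pH 10, fluorescence Ex365/Em440; Hill-fit AC50.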

Assay [9] in a line: Validation screen for inhibitors of Lassa infection (AID 463096). Also: potency is read from the fitted curve at half-maximal effect. As to activity change, negative = inhibition: % is scaled to controls: 0 for no effect and ±100 for the full control effect.
A short description of assay [10]: Confirmatory qHTS for VERO E6 Cytotoxicity Assay: Counterscreen for SARS-CoV-2 CPE Assay (AID 1508605). Also: potency is read from the fitted curve at half-maximal effect; nearly all actives have a fitted effect of over 60% in size.
The nature of assay [11]: qHTS Assay for Lipid Storage Modulators (AID 1519). As to activity change, negative = inhibition: % is scaled to controls: 0 for no effect and ±100 for the full control effect. The note with it: Drosophila S3 cells, BODIPY lipid droplet/cell ratio, laser cytometry, cells loaded with oleic acid. In a few lines: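 Cells seeded at 5,000 per well were treated with compounds over a concentration series and loaded with oleic acid (400 uM, as added). Lipid droplet fluorescence (488 nm excitation, 500-530 nm channel) was read by laser-scanning cytometry and normalized to 20 uM Triacsin C.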

The nature of assay [12]: qHTS profiling of the MIPE4 collection as inhibitors of Plasmodium falciparum (3D7) proliferation (AID 743344; call rule not given here;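 also: scaled between DMSO vehicle wells and 0.29 µM artemisinin as full inhibition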). Particulars: P. falciparum 3D7 in erythrocytes, SYBR Green DNA fluorescence, 72 h; at 28.5 µM (top of the series) unless noted. In outline:
(§1)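 Erythrocytes infected with P. falciparum (0.3% parasitemia, 2.5% hematocrit) incubated with compounds 72 h at 37 C, 5% CO2. Lysis with saponin/Triton buffer containing SYBR Green I, overnight at room temperature in the dark; DNA fluorescence (485/535 nm) normalised to 0.29 uM artemisinin and DMSO.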

A short description of assay [13]: qHTS profiling of the MIPE4 collection as inhibitors of Plasmodium falciparum (DD2) proliferation (AID 743345; call rule not given here). The note with it: P. falciparum Dd2 in erythrocytes, SYBR Green DNA, 72 h; at 28.5 µM (top of the series) unless noted. In a few lines:
as §1

The nature of assay [14]: qHTS profiling of the MIPE4 collection as inhibitors of Plasmodium falciparum (DD2) proliferation (Rep 2) (AID 743346; call rule not given here). The note with it: P. falciparum Dd2 in erythrocytes, SYBR Green DNA, 72 h; at 28.5 µM (top of the series) unless noted. In a few lines:
as §1

Assay [15] is described as follows: qHTS profiling of the MIPE4 collection as inhibitors of Plasmodium falciparum (HB3) proliferation (AID 743347; call rule not given here;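 also: plate controls were DMSO vehicle wells for no effect and artemisinin wells for full effect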). Particulars: P. falciparum HB3 in erythrocytes, SYBR Green DNA, 72 h; at 28.5 µM (top of the series) unless noted. In a few lines:
as §1

Sequence of Alpha-galactosidase (Coffea arabica) (Q42656 whole entry, looked up): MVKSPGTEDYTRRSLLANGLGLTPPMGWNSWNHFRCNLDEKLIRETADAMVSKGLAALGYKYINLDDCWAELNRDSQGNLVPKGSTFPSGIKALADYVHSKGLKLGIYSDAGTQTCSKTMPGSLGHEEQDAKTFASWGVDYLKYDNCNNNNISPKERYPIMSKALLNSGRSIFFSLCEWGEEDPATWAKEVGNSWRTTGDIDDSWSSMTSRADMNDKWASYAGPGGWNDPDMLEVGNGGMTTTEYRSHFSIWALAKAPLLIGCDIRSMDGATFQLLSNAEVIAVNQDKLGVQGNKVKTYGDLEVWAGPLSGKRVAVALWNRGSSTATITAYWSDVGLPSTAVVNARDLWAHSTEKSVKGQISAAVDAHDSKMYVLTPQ

Take `CC(C)NC[C@@H](O)c1ccc(O)c(O)c1`: in assay [1], the molecule was classed as inactive. Besides, the Potency result in assay [2], in [3] and in assay [4] was “inactive” throughout.
For `C[C@H]1C/C=C/[C@@H]2[C@@H]3O[C@]3(C)[C@@H](C)[C@H]3[C@H](Cc4ccccc4)NC(=O)[C@]32OC(=O)O/C=C/[C@](C)(O)C1=O`, the Potency entry in assay [2] and in [4] was “inactive” throughout.
As for `N#CC(c1ccnc(NCCc2cccnc2)n1)c1nc2ccccc2s1` (stereo not given), the Potency entry in [2], in assay [5] and in [6] was “inactive” throughout. Besides, the Potency in assay [3] is 15.3 µM (active).
Turning to `Fc1ccc(CNc2ncnc3ccc(F)cc23)cc1`, the Potency in assay [2] is 19.3 µM (active); in assay [4], 24.3 µM (active); in assay [6], 8.91 µM (active). In addition, the Potency entry in assay [3] is “inactive”.
For the molecule `CC1OC(OC2CC(O)C3(CO)C4C(O)CC5(C)C(C6=CC(=O)OC6)CCC5(O)C4CCC3(O)C2)C(O)C(O)C1O` (stereo not given), the Potency entry in assay [2] and in assay [4] was “inactive” throughout.
Consider `COc1ccc(NC(=O)/C=C/c2ccc(Cl)cc2)cc1`, for which the Potency entry in assay [2] and in assay [4] was “inactive” in each case.
Consider `Cc1ccc(S(=O)(=O)N[C@@H](Cc2ccccc2)C(=O)CCl)cc1`, for which the molecule was classed as inactive in assay [7], in assay [8] and in [1]. Moreover, the Potency in [9] is 7.08 µM (active). Moreover, the Potency entry in [2], in assay [3], in assay [4] and in assay [5] was “inactive” each time.
Turning to `Nc1ncnc2c1c(-c1cccc(OCc3ccccc3)c1)cn2C1CC(CN2CCCC2)C1` (stereo not given), in assay [2], the Potency result was “inactive”. Further, the results for the Potency in assay [3], in assay [10] and in assay [6] were 27.3 µM (active), 12.6 µM (active) and 14.1 µM (active), respectively.
`CC(C)n1cnc2c(NCCc3ccc(O)cc3)nc(-c3csc4ccccc34)nc21`: the Potency entry in assay [2], in assay [3] and in [4] was “inactive” throughout. Besides, the activity change, negative = inhibition in [6] is -45.8%.
`O=C1OC(=O)C2C3CCC(O3)C12` (stereo not given): the activity change, negative = inhibition in assay [11] (at 57.5 µM (top of the series)) was 0.66% (inactive) and -7.44% (inactive). Further, the max response in assay [11] (measured here: cell count channel max response) is -1.46% and -29.7%; in assay [11] (measured here: lipid channel max response), 1.23% and -36.1%. In addition, the Potency entry in assay [9] and in [2] was “inactive” each time. Moreover, the outcome in assay [1] was inactive. In addition, the Potency in [3] was 12.6 µM (active).
In the case of `FC(F)(F)c1ccc(C=Cc2nc(COc3ccc(CCCCn4ccnn4)cc3)co2)cc1`, the Potency in assay [2] is 0.0432 µM (active); in [4] it was 0.0217 µM (active).
In the same order, the values of `CC[C@H](C)[C@@H]1NC(=O)CNC(=O)c2csc(n2)[C@H](C(C)(C)O)OC(=O)C(C)(C)[C@H](CCCC(C)(Cl)Cl)OC(=O)c2csc1n2` are “inactive” and “inactive”.
For `O=c1cccc2c1c1cc[nH]c3ccc(=O)n2c31`, in that order: “inactive” and “inactive”.
In the same order, the values of `CC1=CC(O)C(O)C2(C)C1CC1OC(=O)C(O)C3C(C)C(O)C4(O)OCC13C42` (stereo not given) are “inactive” and “inactive”.
Molecule `CC(N[C@H]1CCCC[C@H]1NC(=O)c1ccc(Cl)cc1)c1cccc2ccccc12` (stereo not given in full) yielded a parasite growth, % of DMSO control in assay [12] of 31.1%. Moreover, in assay [13], the parasite growth remaining, % of DMSO control (lower = more inhibition) came to 79.2%. Moreover, the parasite growth, % of control (lower = inhibition) in [14] came out at 64%. Also, the growth, % of control in assay [15] worked out at 39.9%. For the same molecule, the Potency result in assay [2] was “inactive”. In addition, the Potency in assay [3] was 3.43 µM (active); in [4] it was 4.85 µM (active); in [6] it was 28.2 µM (active).
As to `COc1cc2c(c(OC)c1OC)-c1ccc(OC)c(=O)cc1C(N)CC2` (stereo not given), the Potency result in assay [2] was “inactive”. Also, the Potency in assay [4] is 0.178 µM (active).
Turning to `NC(=Nc1ccccc1)NC(=O)c1nc(Cl)c(N)nc1N`, the call in [7], in assay [8] and in assay [1] was inactive. In addition, the Potency entry in [2], in assay [3] and in assay [4] was “inactive” each time.

Values taken from PubChem BioAssay (NCATS).
